Experimental data published in PubChem BioAssay (NCATS).
Inconclusive results are not listed. The source made the active and inactive calls. Calls come from the whole dose curve; as a rule, active = well fitted inhibition curve with a large enough effect; inconclusive = small, poorly fitted or top-dose-only effect; inactive = flat fitted curve, though single readings scatter.

What was measured:
[1] = system: CP256; assay: qHTS profiling for inhibitors of Plasmodium falciparum proliferation (AID 504749);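 note: 0% = DMSO vehicle and full inhibition = artemisinin control; nearly all actives have a fitted effect of over 60% in size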; conditions: P. falciparum in erythrocytes, SYBR Green DNA, 72 h; series mostly up to 28.7 µM
Summary of the method: (§1)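 In a 72 h erythrocytic culture (37 C, humidified, 5% CO2) at 2.5% hematocrit and 0.3% starting parasitemia, compounds were tested; SYBR Green I in detergent lysis buffer stained parasite DNA overnight.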

[2] = system: CP262; assay: as above; conditions: P. falciparum in erythrocytes, SYBR Green DNA, 72 h; series mostly up to 28.7 µM
Summary of the method: as §1

[3] = system: CP265; assay: as above; conditions: P. falciparum in erythrocytes, SYBR Green DNA, 72 h; series mostly up to 28.7 µM
Summary of the method: as §1

[4] = system: CP266; assay: as above; conditions: P. falciparum in erythrocytes, SYBR Green DNA, 72 h; series mostly up to 28.7 µM
Summary of the method: as §1

[5] = system: CP268; assay: as above; conditions: P. falciparum in erythrocytes, SYBR Green DNA, 72 h; series mostly up to 28.7 µM
Summary of the method: as §1

[6] = system: CP269; assay: as above; conditions: P. falciparum in erythrocytes, SYBR Green DNA, 72 h; series mostly up to 28.7 µM
Summary of the method: as §1

[7] = system: CP286; assay: as above; conditions: P. falciparum in erythrocytes, SYBR Green DNA, 72 h; series mostly up to 28.7 µM
Summary of the method: as §1

[8] = system: CP291; assay: as above; conditions: P. falciparum in erythrocytes, SYBR Green DNA, 72 h; series mostly up to 28.7 µM
Summary of the method: as §1

[9] = system: CP297; assay: as above; conditions: P. falciparum in erythrocytes, SYBR Green DNA, 72 h; series mostly up to 28.7 µM
Summary of the method: as §1

[10] = system: CP305; assay: as above; conditions: P. falciparum in erythrocytes, SYBR Green DNA, 72 h; series mostly up to 28.7 µM
Summary of the method: as §1

[11] = system: CP315; assay: as above; conditions: P. falciparum in erythrocytes, SYBR Green DNA, 72 h; series mostly up to 28.7 µM
Summary of the method: as §1

[12] = system: CP325; assay: as above; conditions: P. falciparum in erythrocytes, SYBR Green DNA, 72 h; series mostly up to 28.7 µM
Summary of the method: as §1

[13] = system: CP329; assay: as above; conditions: P. falciparum in erythrocytes, SYBR Green DNA, 72 h; series mostly up to 28.7 µM
Summary of the method: as §1

[14] = system: CP335; assay: as above; conditions: P. falciparum in erythrocytes, SYBR Green DNA, 72 h; series mostly up to 28.7 µM
Summary of the method: as §1

[15] = system: DFO2036; assay: as above; conditions: P. falciparum in erythrocytes, SYBR Green DNA, 72 h; series mostly up to 28.7 µM
Summary of the method: as §1

[16] = system: DIV14; assay: as above; conditions: P. falciparum in erythrocytes, SYBR Green DNA, 72 h; series mostly up to 28.7 µM
Summary of the method: as §1

[17] = system: DIV17; assay: as above; conditions: P. falciparum in erythrocytes, SYBR Green DNA, 72 h; series mostly up to 28.7 µM
Summary of the method: as §1

[18] = system: DIV30; assay: as above; conditions: P. falciparum in erythrocytes, SYBR Green DNA, 72 h; series mostly up to 28.7 µM
Summary of the method: as §1

[19] = system: Dd2; assay: as above; conditions: P. falciparum in erythrocytes, SYBR Green DNA, 72 h; series mostly up to 28.7 µM
Summary of the method: as §1

[20] = system: ECU; assay: as above; conditions: P. falciparum in erythrocytes, SYBR Green DNA, 72 h; series mostly up to 28.7 µM
Summary of the method: as §1

[21] = system: FAB9; assay: as above; conditions: P. falciparum in erythrocytes, SYBR Green DNA, 72 h; series mostly up to 28.7 µM
Summary of the method: as §1

[22] = system: GB4; assay: as above; conditions: P. falciparum in erythrocytes, SYBR Green DNA, 72 h; series mostly up to 28.7 µM
Summary of the method: as §1

[23] = system: HB3; assay: as above; conditions: P. falciparum in erythrocytes, SYBR Green DNA, 72 h; series mostly up to 28.7 µM
Summary of the method: as §1

[24] = system: ICS; assay: as above; conditions: P. falciparum in erythrocytes, SYBR Green DNA, 72 h; series mostly up to 28.7 µM
Summary of the method: as §1

[25] = system: JCK; assay: as above; conditions: P. falciparum in erythrocytes, SYBR Green DNA, 72 h; series mostly up to 28.7 µM
Summary of the method: as §1

[26] = system: N140; assay: as above; conditions: P. falciparum in erythrocytes, SYBR Green DNA, 72 h; series mostly up to 28.7 µM
Summary of the method: as §1

[27] = system: P93_24; assay: as above; conditions: P. falciparum in erythrocytes, SYBR Green DNA, 72 h; series mostly up to 28.7 µM
Summary of the method: as §1

[28] = system: P94_40; assay: as above; conditions: P. falciparum in erythrocytes, SYBR Green DNA, 72 h; series mostly up to 28.7 µM
Summary of the method: as §1

[29] = system: PAD; assay: as above; conditions: P. falciparum in erythrocytes, SYBR Green DNA, 72 h; series mostly up to 28.7 µM
Summary of the method: as §1

[30] = system: PC15; assay: as above; conditions: P. falciparum in erythrocytes, SYBR Green DNA, 72 h; series mostly up to 28.7 µM
Summary of the method: as §1

[31] = system: PC26; assay: as above; conditions: P. falciparum in erythrocytes, SYBR Green DNA, 72 h; series mostly up to 28.7 µM
Summary of the method: as §1

[32] = system: PC49; assay: as above; conditions: P. falciparum in erythrocytes, SYBR Green DNA, 72 h; series mostly up to 28.7 µM
Summary of the method: as §1

[33] = system: SC27B; assay: as above; conditions: P. falciparum in erythrocytes, SYBR Green DNA, 72 h; series mostly up to 28.7 µM
Summary of the method: as §1

[34] = system: TAB109; assay: as above; conditions: P. falciparum in erythrocytes, SYBR Green DNA, 72 h; series mostly up to 28.7 µM
Summary of the method: as §1

[35] = system: TAB113; assay: as above; conditions: P. falciparum in erythrocytes, SYBR Green DNA, 72 h; series mostly up to 28.7 µM
Summary of the method: as §1

[36] = system: TAB165; assay: as above; conditions: P. falciparum in erythrocytes, SYBR Green DNA, 72 h; series mostly up to 28.7 µM
Summary of the method: as §1

[37] = system: W2; assay: as above; conditions: P. falciparum in erythrocytes, SYBR Green DNA, 72 h; series mostly up to 28.7 µM
Summary of the method: as §1

[38] = system: KB-3-1; assay: Cytotoxic Profiling of Annotated Libraries Using Quantitative High-Throughput Screening (AID 1296008); conditions: Five cell lines viability, CellTiter-Glo ATP luminescence, 48-72 h; max response: hits give low values; note: % is set by controls: 0 for no effect and ±100 for the full control effect; nearly all actives have a fitted effect of over 60% in size
Summary of the method: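 Cytotoxicity was measured as CellTiter-Glo ATP luminescence, read after 10 min at room temperature. Compound treatment of the cells lasted 48 or 72 hr at 37 degrees Celsius in a qHTS format.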

[39] = system: astro; assay: Drug repurposing screens with cells derived from glioblastoma tumor samples (AID 1345199); conditions: viability, ATP luminescence, 48 h; series mostly up to 45.9 µM; note: % is set by controls: 0 for no effect and ±100 for the full control effect; nearly all actives have a fitted effect of over 40% in size
Summary of the method: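 Primary testing used CD133+ neurospheres from four GBM patients, seven concentrations, 48 h exposure and ATP-based viability; confirmation added three slower-growing patient lines.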

C[N+](C)(C)CC(=O)[O-]
inactive: Potency [1] | Potency [2] | Potency [3] | Potency [4] | Potency [5] | Potency [6] | Potency [7] | Potency [8] | Potency [9] | Potency [10] | Potency [11] | Potency [12] | Potency [13] | Potency [14] | Potency [15] | Potency [16] | Potency [17] | Potency [18] | Potency [19] | Potency [20] | Potency [21] | Potency [22] | Potency [23] | Potency [24] | Potency [25] | Potency [26] | Potency [27] | Potency [28] | Potency [29] | Potency [30] | Potency [31] | Potency [32] | Potency [33] | Potency [34] | Potency [35] | Potency [36] | Potency [37] | max response [38] 9.58% | Potency [39]
